An excerpt weighted towards active compounds, which were near 1.3% of everything screened.
Pin1 inh: blocks the human prolyl isomerase Pin1; 390,000 compounds, 0.009% hits; Q13526; Potency, µM (series often up to 115 µM), for the others: at the top dose activity, negative = inhibition, usual class: inhibitors; AID 504891; Pin1 FP peptide displacement, HiFluor488, 10 min; active = well fitted inhibition curve with a large enough effect in the polarisation, with a control signal flat, not every such curve was filed as active; inconclusive = small, poorly fitted or top-dose-only effect, or effect the other way, or a change in a side signal; inactive = no such curve, though single readings can be large or run the other way; the % refers to the polarisation; also: potency is read from the fitted curve at half-maximal effect
Target sequence (Q13526 whole entry, looked up): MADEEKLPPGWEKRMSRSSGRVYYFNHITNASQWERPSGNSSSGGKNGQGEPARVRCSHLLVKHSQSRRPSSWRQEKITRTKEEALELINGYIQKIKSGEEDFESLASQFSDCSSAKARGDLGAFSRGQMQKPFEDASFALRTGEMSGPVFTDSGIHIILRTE
Giardia kill: Giardia lamblia killing. Giardia lamblia trophozoite viability. activity change, % at 7.66 µM, hits read low. 340,000 compounds, 0.15% hits. AID 540267; in the data active = activity change below about -80%; inconclusive = between about -30% and that limit;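 also: parasites exposed to compound for two days anaerobically before the ATP read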
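Compounds were tested on trophozoites seeded at 100 cells/well and held 48 hrs at 37 deg C anaerobically. An ATP-based luminescent kit measured the remaining live cells.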
GCN5L2 inh: blocks human GCN5L2 histone acetyltransferase; Q92830; GCN5L2 HAT assay, ThioGlo1 CoA-SH fluorescence; Potency, µM (series often up to 58.9 µM), for inactives: at the highest dose activity change, negative = inhibition, actives largely listed as inhibitors; 390,000 compounds, 0.21% hits; AID 504327; also: potency is read from the fitted curve at half-maximal effect
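Enzyme at 20nM final was mixed with library compounds for 15 min at room temperature. Peptide H3(1-25) at 75uM, acetyl-CoA at 70uM and ThioGlo1 at 50uM were then added. Plates were read immediately and after 20 min (Ex340nm/Em540nm).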
TrxR1 substrate: substrates of rat thioredoxin reductase 1 | 390,000 compounds, 0.01% hits | O89049 | Potency, µM (series often up to 114 µM), for inactives: at the highest dose activity change, negative = substrate turnover | AID 588456 | purified TrxR1 substrate turnover, NADPH consumption readout; also: potency is read from the fitted curve at half-maximal effect; nearly all actives have a fitted effect of over 50% in size
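Rat TrxR1, dispensed at 90 nM, was prereduced with 400 uM NADPH (final) for 5 min at ~22 deg C, then incubated with compound 15 min before 400 uM selenite. A first-read NADPH fluorescence drop versus no-compound background flagged substrates.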
GALK inhibitor: inhibitors of human galactokinase. Purified GALK, Kinase-Glo residual ATP luminescence. Potency, µM (titrated, usually from 57.5 µM), for the others: at the top dose activity change, negative = inhibition, hits mostly inhibitors. 270,000 compounds, 0.007% hits. AID 1868; also: potency is read from the fitted curve at half-maximal effect
Target sequence (P51570 whole entry, looked up): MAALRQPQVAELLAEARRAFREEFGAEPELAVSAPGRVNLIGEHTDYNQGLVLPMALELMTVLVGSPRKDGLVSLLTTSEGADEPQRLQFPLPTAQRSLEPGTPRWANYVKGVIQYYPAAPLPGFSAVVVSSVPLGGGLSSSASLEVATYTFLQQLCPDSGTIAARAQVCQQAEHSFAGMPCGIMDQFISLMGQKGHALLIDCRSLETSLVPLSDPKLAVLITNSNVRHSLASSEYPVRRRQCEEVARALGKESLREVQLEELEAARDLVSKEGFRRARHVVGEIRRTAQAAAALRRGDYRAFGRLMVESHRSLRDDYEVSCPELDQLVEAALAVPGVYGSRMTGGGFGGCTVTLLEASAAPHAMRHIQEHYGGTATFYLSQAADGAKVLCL
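Quantitative HTS: GALK 5 nM, ATP 35 uM, galactose 100 uM, 1 h room temperature, then luciferase-based ATP detection.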
TrxR1 inh: inhibitors of rat thioredoxin reductase 1; O89049; recombinant rTrxR1, NADPH fluorescence consumption, selenite substrate; Potency, µM (titrated, usually from 114 µM), without a hit: top-dose activity change, negative = inhibition, hits mostly inhibitors; 390,000 compounds, 1% hits; AID 588453; also: potency is read from the fitted curve at half-maximal effect; nearly all actives have a fitted effect of over 65% in size
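Rat TrxR1 (90 nM in the dispensed reagent) was pre-reduced with 400 uM NADPH for 5 min at room temperature, then incubated with compound for 15 min. After 400 uM selenite was added, NADPH fluorescence (Ex 340/Em 450 nm) was followed for 8 min.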
An asterisk follows results filed as active; ? = inconclusive; / = no result given; [ ] = dose if it differs, or a comment. Unless noted, calls follow the shape of the dose curve; as a rule, active = well fitted curve in the direction sought with a large enough effect; inconclusive = small, poorly fitted or top-dose-only effect, or another doubt; inactive = no such curve, though single readings can be large; an effect the other way counts as inactive or inconclusive. % is scaled to controls: 0 for no effect and ±100 for the full control effect.

SMILES	Pin1 inh	Giardia kill	GCN5L2 inh	TrxR1 substrate	GALK inhibitor	TrxR1 inh
CN(C(=O)c1ccno1)c1nnc(-c2ccccn2)s1	17%	-2	4%	134%	5%	20µM*
CC1CCCCC1NC(=O)NC(=O)COC(=O)c1nccnc1N (stereo not given)	16%	10	-7%	413%	/	?
COc1cc(C2c3c(n[nH]c3C)C(=O)N2c2ccc(C)cc2)ccc1O (stereo not given)	4%	6	-3%	7%[57.1 µM]	1%	32µM*
CC(=O)N1CCN(c2cccc(Nc3nn4c(=O)c5ccccc5nc4s3)c2)CC1	1%	/	/	/	/	/
COc1ccc(CNC(=O)c2cccc(NC3=NC4CS(=O)(=O)CC4S3)c2)cc1 (stereo not given)	-9%	-9	0%	2%	/	2%[57.1 µM]
CC(C)Cc1ccc(CN2CCCC(NC(=O)CCN3CCCCC3=O)C2)cc1 (stereo not given)	-13%	14	0%	1%	0%	4%
CN1CCN(C2=C(Cl)C(=O)c3ccccc3C2=O)CC1	67µM*	12	/	-4%[57.1 µM]	/	?
C=C[C@@H]1c2cc(C)ccc2N(S(=O)(=O)c2ccc(C)cc2)[C@H](c2ccc(C(C)(F)F)cc2)C1(C#N)C#N	/	/	/	5%	/	29%
CC(C)(C)OC(=O)N1CCN(/[N+]([O-])=N/Oc2ccc([N+](=O)[O-])cc2[N+](=O)[O-])CC1	/	/	/	15%	/	?
O=C1CCC2=C1C(c1ccccc1Cl)N=C(Nc1nc3ccccc3o1)N2 (stereo not given)	5%	/	/	/	/	/
O=C1CCCC(O)=C1C(C#Cc1ccccc1)C1=C(O)CCCC1=O	?	-22	-3%	-15%	1%	10µM*
COc1ccc(NC(=S)NC(NC(=O)CCl)C(Cl)(Cl)Cl)c([N+](=O)[O-])c1 (stereo not given)	-7%	5	-18%	1%	0%	10µM*
COc1ccc(C2=Nn3c(nnc3-c3ccccc3Cl)SC2)cc1OC1CCOC1 (stereo not given)	0%	-18	-5%	-8%[57.1 µM]	/	5%[57.1 µM]
Cc1ccc(-c2nn3c(C)nnc3s2)cc1NC(=O)c1ccc(-c2ccc(Cl)cc2Cl)o1	239%	-4	-2%	112%	-4%	13%
CCn1c(=S)[nH]c2ccccc21	0%	-12	-1%	529%	-1%	89µM*
C#CCOCCOCCOCCNc1nc(N2CCN(C(=O)C([C@@H](C)CC)n3cc(C(N)COC(=O)C(F)(F)F)nn3)CC2)nc(N2CCN(C(=O)[C@H](CCCCN)n3cc(C(N)[C@H](C)CC)nn3)CC2)n1 (stereo not given in full)	3%	5	/	5%	/	50µM*
COc1ccc(C(C)=O)cc1COc1cccnc1[N+](=O)[O-]	-10%	?	-5%	-2%[57.1 µM]	0%	13%[0.0914 µM]
CCCN1CCCC(c2cccc(S(C)(=O)=O)c2)C1 (stereo not given)	/	/	-22%	/	/	/
CCCc1cc(=O)oc2c3c(c(Cl)cc12)OCN(CCCO)C3	/	/	13µM*	/	/	/
Cc1nn(-c2ccccn2)c2c1C(=O)C(Br)CC2 (stereo not given)	2%	-4	-7%	-6%	-2%	13µM*
CN(C)S(=O)(=O)c1cccc(NC(=S)Nc2ccc(Cl)cc2Cl)c1	-2%	8	0%	-12%	0%	?
NN/C(=C\[N+](=O)[O-])Nc1ccc(Cl)cc1	-16%	-13	4%	0%	-4%	16µM*
COC(=O)c1sc(NC(=O)c2ccc([N+](=O)[O-])o2)c(C#N)c1C	?	-93*	-18%	?	-1%	14µM*
COc1ccc(CN(Cc2ccccc2)S(=O)(=O)c2ccccc2)cc1COc1ccc(NC(C)=O)cc1	3%	/	/	/	/	/
CCc1ccc(NC(=O)c2cnn3c(C)cc(C)nc23)cc1	-4%	/	/	/	/	/
SMILES	Pin1 inh	Giardia kill	GCN5L2 inh	TrxR1 substrate	GALK inhibitor	TrxR1 inh
COc1ccc(/C=C/c2sc3ccccc3[n+]2CCCCI)cc1OC	/	/	/	-17%	/	?
CCCCS(=O)(=O)c1oc(-c2ccc(F)cc2)nc1S(=O)(=O)c1ccc(C)cc1	/	/	-4%	6%	/	1.4µM*
O=c1c(N2CCN(c3ccc(F)cc3)CC2)csc2ccc(F)cc12	2%	/	-3%	2%[57.1 µM]	/	14%[57.1 µM]
Cc1ccc(C)c(S(=O)(=O)N2CCN(C(=O)/C=C/c3ccco3)CC2)c1	4%	8	?	2%	/	7.9µM*
COC(CN(C(=O)CCl)C(C(=O)NC1CCCCC1)c1ccc(Cl)cc1)OC (stereo not given)	-5%	15	-2%	-10%	1%	35µM*
Cc1c(NC(=O)C23CC4CC(CC(C)(C4)C2)C3)c(=O)n(-c2ccccc2)n1C	0%	12	20µM*	11%[57.1 µM]	-3%	16%[57.1 µM]

Screening results deposited in PubChem by National Center for Advancing Translational Sciences (NCATS).
